# Structures can show the parent of a compound that is named as a salt. ± gives the standard deviation of the averaged measurements.
# Columns and labels:
# [1] = tested on: Saccharomyces cerevisiae BY4741 SeMeCo community; experiment: mean cell size (pixel area) (pixels); higher = larger cells; conditions: 10 µM; 24 h; SM minimal medium
# In short: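 A fluorescent Saccharomyces cerevisiae BY4741 community carrying four plasmids was used, with each plasmid complementing one auxotrophy and bearing a fluorescent marker. An overnight preculture at OD600 = 1.0 was diluted to OD600 = 0.3, and 70 µl went into 384-well plates acoustically predosed with drug (final 10 µM) in SM medium for 24 h. After paraformaldehyde fixation, cells were imaged by automated confocal microscopy and analysed in Harmony, giving the mean cell pixel area per well. Each value is the average of 3 replicates. Same SeMeCo high-content imaging drug screen: Selleck FDA-approved drugs at 10 µM, 24 h in SM medium, 384-well plates, 3 replicates.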
# [2] = tested on: Saccharomyces cerevisiae BY4741 SeMeCo community; experiment: z-score of prototroph abundance vs DMSO median; higher = larger share of this subpopulation than in DMSO controls; conditions: 10 µM; 24 h; SM minimal medium; subpopulation (auxotrophy): Prototroph
# In short: (§1)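 A Saccharomyces cerevisiae BY4741 community carried four plasmids, each restoring one auxotrophy and encoding a distinct fluorescent protein. It was pre-grown overnight to OD600 1.0, diluted to 0.3, and 70 µl was added to 384-well plates acoustically predosed with library drugs (10 µM final), then grown 24 h in minimal SM medium. Cells were paraformaldehyde-fixed and imaged by automated confocal microscopy, with single-auxotroph fluorescent strains setting thresholds and autofluorescence correction. Each subpopulation's abundance was scored as a z-score against the vehicle-well median.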
# [3] = tested on: Saccharomyces cerevisiae BY4741 SeMeCo community; experiment: z-score of subpopulation abundance vs DMSO median, subpopulation auxotrophic for M; higher = larger share of this subpopulation than in DMSO controls; conditions: 10 µM; 24 h; SM minimal medium; subpopulation (auxotrophy): M
# In short: as §1
# [4] = tested on: Saccharomyces cerevisiae BY4741 SeMeCo community; experiment: z-score of subpopulation abundance vs DMSO median, subpopulation auxotrophic for U; higher = larger share of this subpopulation than in DMSO controls; conditions: 10 µM; 24 h; SM minimal medium; subpopulation (auxotrophy): U
# In short: as §1
# [5] = tested on: Saccharomyces cerevisiae BY4741 SeMeCo community; experiment: z-score of subpopulation abundance vs DMSO median, subpopulation auxotrophic for H; higher = larger share of this subpopulation than in DMSO controls; conditions: 10 µM; 24 h; SM minimal medium; subpopulation (auxotrophy): H
# In short: as §1
# [6] = tested on: Saccharomyces cerevisiae BY4741 SeMeCo community; experiment: z-score of subpopulation abundance vs DMSO median, subpopulation auxotrophic for LU; higher = larger share of this subpopulation than in DMSO controls; conditions: 10 µM; 24 h; SM minimal medium; subpopulation (auxotrophy): LU
# In short: as §1
# [7] = tested on: Saccharomyces cerevisiae BY4741 SeMeCo community; experiment: z-score of subpopulation abundance vs DMSO median, subpopulation auxotrophic for HM; higher = larger share of this subpopulation than in DMSO controls; conditions: 10 µM; 24 h; SM minimal medium; subpopulation (auxotrophy): HM
# In short: as §1
# [8] = tested on: Saccharomyces cerevisiae BY4741 SeMeCo community; experiment: z-score of subpopulation abundance vs DMSO median, subpopulation auxotrophic for HU; higher = larger share of this subpopulation than in DMSO controls; conditions: 10 µM; 24 h; SM minimal medium; subpopulation (auxotrophy): HU
# In short: as §1
# [9] = tested on: Saccharomyces cerevisiae BY4741 SeMeCo community; experiment: z-score of subpopulation abundance vs DMSO median, subpopulation auxotrophic for HL; higher = larger share of this subpopulation than in DMSO controls; conditions: 10 µM; 24 h; SM minimal medium; subpopulation (auxotrophy): HL
# In short: as §1
# [10] = tested on: Saccharomyces cerevisiae BY4741 SeMeCo community; experiment: z-score of subpopulation abundance vs DMSO median, subpopulation auxotrophic for HLU; higher = larger share of this subpopulation than in DMSO controls; conditions: 10 µM; 24 h; SM minimal medium; subpopulation (auxotrophy): HLU
# In short: as §1
# [11] = tested on: Saccharomyces cerevisiae BY4741 SeMeCo community; experiment: z-score of subpopulation abundance vs DMSO median, subpopulation auxotrophic for HLM; higher = larger share of this subpopulation than in DMSO controls; conditions: 10 µM; 24 h; SM minimal medium; subpopulation (auxotrophy): HLM
# In short: as §1
# [12] = tested on: Saccharomyces cerevisiae BY4741 SeMeCo community; experiment: z-score of subpopulation abundance vs DMSO median, subpopulation auxotrophic for HUM; higher = larger share of this subpopulation than in DMSO controls; conditions: 10 µM; 24 h; SM minimal medium; subpopulation (auxotrophy): HUM
# In short: as §1
# [13] = tested on: Saccharomyces cerevisiae BY4741 SeMeCo community; experiment: z-score of subpopulation abundance vs DMSO median, subpopulation auxotrophic for LUM; higher = larger share of this subpopulation than in DMSO controls; conditions: 10 µM; 24 h; SM minimal medium; subpopulation (auxotrophy): LUM
# In short: as §1
# [14] = tested on: Saccharomyces cerevisiae BY4741 SeMeCo community; experiment: z-score of subpopulation abundance vs DMSO median, subpopulation auxotrophic for HLUM; higher = larger share of this subpopulation than in DMSO controls; conditions: 10 µM; 24 h; SM minimal medium; subpopulation (auxotrophy): HLUM
# In short: as §1
# [15] = tested on: Saccharomyces cerevisiae BY4741 SeMeCo community; experiment: z-score of subpopulation abundance vs DMSO median, subpopulation auxotrophic for LM; higher = larger share of this subpopulation than in DMSO controls; conditions: 10 µM; 24 h; SM minimal medium; subpopulation (auxotrophy): LM
# In short: as §1
# [16] = tested on: Saccharomyces cerevisiae BY4741 SeMeCo community; experiment: z-score of subpopulation abundance vs DMSO median, subpopulation auxotrophic for UM; higher = larger share of this subpopulation than in DMSO controls; conditions: 10 µM; 24 h; SM minimal medium; subpopulation (auxotrophy): UM
# In short: as §1
SMILES,mean cell size [1],z-score of prototroph abundance [2],z-score of subpopulation abundance [3],z-score of subpopulation abundance [4],z-score of subpopulation abundance [5],z-score of subpopulation abundance [6],z-score of subpopulation abundance [7],z-score of subpopulation abundance [8],z-score of subpopulation abundance [9],z-score of subpopulation abundance [10],z-score of subpopulation abundance [11],z-score of subpopulation abundance [12],z-score of subpopulation abundance [13],z-score of subpopulation abundance [14],z-score of subpopulation abundance [15],z-score of subpopulation abundance [16]
COC(=O)C1=C(C)NC(C)=C(C(=O)OC(C)(C)CN(C)CCC(c2ccccc2)c2ccccc2)C1c1cccc([N+](=O)[O-])c1 (stereo unspecified) [Lercanidipine hydrochloride],12.3 ± 0.19,-0.42,0.32,-1.5,2.45,-0.32,2.19,-0.84,1.84,0.32,0.74,0.37,0.24,-0.22,–,–
CCCNCC(O)COc1ccccc1C(=O)CCc1ccccc1 (stereo unspecified) [Propafenone HCl],12.36 ± 0.1,0.15,-0.38,0.55,-0.52,-0.32,–,0.58,–,-0.61,-0.63,-0.3,–,0.05,0.27,0.94
OCCOCCN1CCN(C2=Nc3ccccc3Sc3ccccc32)CC1 [Quetiapine Fumarate],–,-0.49,0.24,-0.17,-0.24,-0.19,–,-0.61,-0.06,0.76,0.55,0.19,0.86,–,0.32,0.49
CCNC(=O)[C@@H]1CCCN1C(=O)[C@H](CCCNC(=N)N)NC(=O)[C@H](CC(C)C)NC(=O)[C@@H](CC(C)C)NC(=O)[C@H](Cc1ccc(O)cc1)NC(=O)[C@H](CO)NC(=O)[C@H](Cc1c[nH]c2ccccc12)NC(=O)[C@H](Cc1c[nH]cn1)NC(=O)[C@@H]1CCC(=O)N1 [Leuprolide Acetate],12.5 ± 0.15,-0.62,0.38,–,–,-0.03,–,1.03,0.14,0.54,0.28,0.45,0.35,0.75,–,–

# Source: the supplement of paper PMC8975748
